# Reference: the supplement of paper PMC8728848
# The sample as a whole holds a higher share of the strongest signals than the screen did.
# Columns and labels:
# Assay in all cases: glycan array binding signal (z-score within array); higher = stronger binding
# Fuc(a1-2)Gal = conditions: glycan notation: IUPAC condensed, linker removed; mutation: H213R,G256S
# Method in brief: (§1)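 The binding signal is a Z-score computed within each array. Data were drawn from 3228 arrays in the Consortium for Functional Glycomics database, restricted to those with a known protein sequence. Scores were averaged over arrays of the same protein sequence at different concentrations or buffers, and over linkers, and negative values can be taken as non-binding.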
# Fuc(a1-2)Gal(b1-3)GalNAc = conditions: glycan notation: IUPAC condensed, linker removed; mutation: H213R,G256S
# Method in brief: as §1
# Fuc(a1-2)Gal(b1-4)Glc6S = conditions: glycan notation: IUPAC condensed, linker removed; mutation: H213R,G256S
# Method in brief: as §1
# [1] = biological target: Fuc(a1-2)Gal(b1-4)[Fuc(a1-3)]GlcNAc(b1-3)Gal(b1-4)[Fuc(a1-3)]GlcNAc(b1-3)Gal(b1-4)[Fuc(a1-3)]GlcNAc; conditions: glycan notation: IUPAC condensed, linker removed; mutation: H213R,G256S
# Method in brief: as §1
# [2] = biological target: Fuc(a1-2)[GalNAc(a1-3)]Gal(b1-4)[Fuc(a1-3)]GlcNAc; conditions: glycan notation: IUPAC condensed, linker removed; mutation: H213R,G256S
# Method in brief: as §1
# Fuc(a1-3)GlcNAc = conditions: glycan notation: IUPAC condensed, linker removed; mutation: H213R,G256S
# Method in brief: as §1
# [3] = biological target: Fuc(a1-3)[Gal(b1-4)]GlcNAc(b1-4)Gal(b1-4)[Fuc(a1-3)]GlcNAc; conditions: glycan notation: IUPAC condensed, linker removed; mutation: H213R,G256S
# Method in brief: as §1
# Gal(a1-4)Gal(b1-4)Glc = conditions: glycan notation: IUPAC condensed, linker removed; mutation: H213R,G256S
# Method in brief: as §1
# Gal(a1-4)GlcNAc = conditions: glycan notation: IUPAC condensed, linker removed; mutation: H213R,G256S
# Method in brief: as §1
# Gal3S(b1-3)GalNAc = conditions: glycan notation: IUPAC condensed, linker removed; mutation: H213R,G256S
# Method in brief: as §1
# [4] = biological target: Gal3S(b1-4)[Fuc(a1-3)]Glc; conditions: glycan notation: IUPAC condensed, linker removed; mutation: H213R,G256S
# Method in brief: as §1
# Gal3S6S(b1-4)GlcNAc6S = conditions: glycan notation: IUPAC condensed, linker removed; mutation: H213R,G256S
# Method in brief: as §1
# Gal6S(b1-4)Glc6S = conditions: glycan notation: IUPAC condensed, linker removed; mutation: H213R,G256S
# Method in brief: as §1
# Glc(b1-6)Glc = conditions: glycan notation: IUPAC condensed, linker removed; mutation: H213R,G256S
# Method in brief: as §1
# Kdn(a2-3)Gal(b1-4)GlcNAc = conditions: glycan notation: IUPAC condensed, linker removed; mutation: H213R,G256S
# Method in brief: as §1
# [5] = biological target: Man(a1-2)Man(a1-3)[Man(a1-2)Man(a1-6)]Man(a1-6)[Man(a1-2)Man(a1-2)Man(a1-3)]Man(b1-4)GlcNAc(b1-4)GlcNAc; conditions: glycan notation: IUPAC condensed, linker removed; mutation: H213R,G256S
# Method in brief: as §1
# [6] = biological target: Neu5Ac(a2-3)Gal(b1-3)GalNAc; conditions: glycan notation: IUPAC condensed, linker removed; mutation: H213R,G256S
# Method in brief: as §1
# [7] = biological target: Neu5Ac(a2-3)Gal(b1-3)[Neu5Ac(a2-3)Gal(b1-4)]GlcNAc; conditions: glycan notation: IUPAC condensed, linker removed; mutation: H213R,G256S
# Method in brief: as §1
# [8] = biological target: Neu5Ac(a2-3)Gal(b1-4)[Fuc(a1-3)]GlcNAc(b1-3)Gal(b1-4)GlcNAc; conditions: glycan notation: IUPAC condensed, linker removed; mutation: H213R,G256S
# Method in brief: as §1
# [9] = biological target: Neu5Ac(a2-6)Gal(b1-4)GlcNAc6S; conditions: glycan notation: IUPAC condensed, linker removed; mutation: H213R,G256S
# Method in brief: as §1
# [10] = biological target: Neu5Gc(a2-3)Gal(b1-4)GlcNAc; conditions: glycan notation: IUPAC condensed, linker removed; mutation: H213R,G256S
# Method in brief: as §1
# Gal6S(b1-4)GlcNAc = conditions: glycan notation: IUPAC condensed, linker removed
# Method in brief: as §1
# [11] = biological target: GalNAc(a1-3)GalNAc(b1-3)Gal(a1-4)Gal(b1-4)GlcNAc; conditions: glycan notation: IUPAC condensed, linker removed
# Method in brief: as §1
# GalNAc(b1-3)Gal = conditions: glycan notation: IUPAC condensed, linker removed
# Method in brief: as §1
# GalNAc(b1-4)GlcNAc6S = conditions: glycan notation: IUPAC condensed, linker removed
# Method in brief: as §1
# [12] = biological target: Glc(a1-4)Glc(a1-4)Glc(a1-4)Glc; conditions: glycan notation: IUPAC condensed, linker removed
# Method in brief: as §1
# Glc(a1-6)Glc(a1-6)Glc = conditions: glycan notation: IUPAC condensed, linker removed
# Method in brief: as §1
# [13] = biological target: Glc(a1-6)Glc(a1-6)Glc(a1-6)Glc; conditions: glycan notation: IUPAC condensed, linker removed
# Method in brief: as §1
# [14] = biological target: GlcNAc(a1-4)Gal(b1-4)GlcNAc(b1-3)Gal(b1-4)[Fuc(a1-3)]GlcNAc(b1-3)Gal(b1-4)[Fuc(a1-3)]GlcNAc; conditions: glycan notation: IUPAC condensed, linker removed
# Method in brief: as §1
# [15] = biological target: GlcNAc(a1-6)Gal(b1-4)GlcNAc; conditions: glycan notation: IUPAC condensed, linker removed
# Method in brief: as §1
# [16] = biological target: GlcNAc(b1-2)[GlcNAc(b1-6)]Man(a1-6)[GlcNAc(b1-2)Man(a1-3)]Man(b1-4)GlcNAc(b1-4)GlcNAc; conditions: glycan notation: IUPAC condensed, linker removed
# Method in brief: as §1
# [17] = biological target: GlcNAc(b1-2)[GlcNAc(b1-6)]Man(a1-6)[GlcNAc(b1-4)][GlcNAc(b1-2)Man(a1-3)]Man(b1-4)GlcNAc(b1-4)GlcNAc; conditions: glycan notation: IUPAC condensed, linker removed
# Method in brief: as §1
# [18] = biological target: GlcNAc(b1-3)Gal(b1-4)GlcNAc(b1-3)Gal(b1-4)GlcNAc(b1-3)GalNAc; conditions: glycan notation: IUPAC condensed, linker removed
# Method in brief: as §1
# GlcNAc(b1-4)GlcNAc = conditions: glycan notation: IUPAC condensed, linker removed
# Method in brief: as §1
# [19] = biological target: GlcNAc(b1-4)GlcNAc(b1-4)GlcNAc(b1-4)GlcNAc(b1-4)GlcNAc; conditions: glycan notation: IUPAC condensed, linker removed
# Method in brief: as §1
# [20] = biological target: GlcNAc(b1-6)Gal(b1-4)GlcNAc; conditions: glycan notation: IUPAC condensed, linker removed
# Method in brief: as §1
# [21] = biological target: GlcNAc6S(b1-3)Gal(b1-4)GlcNAc; conditions: glycan notation: IUPAC condensed, linker removed
# Method in brief: as §1
# [22] = biological target: Man(a1-2)Man(a1-2)Man(a1-6)[Man(a1-3)]Man; conditions: glycan notation: IUPAC condensed, linker removed
# Method in brief: as §1
# [23] = biological target: Man(a1-2)Man(a1-3)[Man(a1-2)Man(a1-6)]Man(a1-6)[Man(a1-2)Man(a1-2)Man(a1-3)]Man; conditions: glycan notation: IUPAC condensed, linker removed
# Method in brief: as §1
# [24] = biological target: Man(a1-3)[Man(a1-6)]Man(a1-6)[Man(a1-2)Man(a1-3)]Man(b1-4)GlcNAc(b1-4)GlcNAc; conditions: glycan notation: IUPAC condensed, linker removed
# Method in brief: as §1
# [25] = biological target: Neu5Ac(a2-3)Gal(b1-4)GlcNAc(b1-2)Man; conditions: glycan notation: IUPAC condensed, linker removed
# Method in brief: as §1
# [26] = biological target: Neu5Ac(a2-3)Gal(b1-4)GlcNAc(b1-3)Gal(b1-4)GlcNAc(b1-2)Man(a1-3)[Neu5Ac(a2-3)Gal(b1-4)GlcNAc(b1-3)Gal(b1-4)GlcNAc(b1-2)Man(a1-6)]Man(b1-4)GlcNAc(b1-4)GlcNAc; conditions: glycan notation: IUPAC condensed, linker removed
# Method in brief: as §1
# [27] = biological target: Neu5Ac(a2-3)Gal(b1-4)GlcNAc(b1-6)[Neu5Ac(a2-3)Gal(b1-3)]GalNAc; conditions: glycan notation: IUPAC condensed, linker removed
# Method in brief: as §1
# [28] = biological target: Neu5Ac(a2-3)Gal(b1-4)GlcNAc6S; conditions: glycan notation: IUPAC condensed, linker removed
# Method in brief: as §1
# Neu5Ac(a2-6)Gal = conditions: glycan notation: IUPAC condensed, linker removed
# Method in brief: as §1
# [29] = biological target: Neu5Ac(a2-6)Gal(b1-4)GlcNAc(b1-2)Man(a1-3)[Neu5Ac(a2-6)Gal(b1-4)GlcNAc(b1-2)Man(a1-6)]Man(b1-4)GlcNAc(b1-4)[Fuc(a1-6)]GlcNAc; conditions: glycan notation: IUPAC condensed, linker removed
# Method in brief: as §1
# [30] = biological target: Neu5Ac(a2-6)Gal(b1-4)GlcNAc(b1-3)Gal(b1-4)GlcNAc(b1-6)[Gal(b1-3)]GalNAc; conditions: glycan notation: IUPAC condensed, linker removed
# Method in brief: as §1
# [31] = biological target: Neu5Ac(a2-6)Gal(b1-4)GlcNAc(b1-6)[Gal(b1-3)]GalNAc; conditions: glycan notation: IUPAC condensed, linker removed
# Method in brief: as §1
# [32] = biological target: Neu5Gc(a2-3)Gal(b1-3)[Fuc(a1-4)]GlcNAc; conditions: glycan notation: IUPAC condensed, linker removed
# Method in brief: as §1
binder,measurement,setting,value
CD23 (Homo sapiens) (protein) MELQVSSGFVCNTCPEKWINFQRKCYYFGKGTKQWVHARYACDDMEGQLVSIHSPEEQDFLTKRASHTGSWIGLRNLDLKGEFIWVDGSHVDYSNWAPGEPTSRSQSEDCVMMRGSGRWNDAFCDRKLGAWVCDRLATCTPPASEGSAESMGPDSRPDPDGRLPTPSAPLHS,glycan array binding signal (z-score),Fuc(a1-2)Gal,0.42
same,glycan array binding signal (z-score),Fuc(a1-2)Gal(b1-3)GalNAc,0.764
same,glycan array binding signal (z-score),Fuc(a1-2)Gal(b1-4)Glc6S,0.623
same,glycan array binding signal (z-score),[1],1.02
same,glycan array binding signal (z-score),[2],-0.361
same,glycan array binding signal (z-score),Fuc(a1-3)GlcNAc,-0.166
same,glycan array binding signal (z-score),[3],0.007
same,glycan array binding signal (z-score),Gal(a1-4)Gal(b1-4)Glc,-0.15
same,glycan array binding signal (z-score),Gal(a1-4)GlcNAc,0.434
same,glycan array binding signal (z-score),Gal3S(b1-3)GalNAc,-0.308
same,glycan array binding signal (z-score),[4],-0.106
same,glycan array binding signal (z-score),Gal3S6S(b1-4)GlcNAc6S,1.06
same,glycan array binding signal (z-score),Gal6S(b1-4)Glc6S,0.798
same,glycan array binding signal (z-score),Glc(b1-6)Glc,-0.561
same,glycan array binding signal (z-score),Kdn(a2-3)Gal(b1-4)GlcNAc,-0.386
same,glycan array binding signal (z-score),[5],0.376
same,glycan array binding signal (z-score),[6],-0.283
same,glycan array binding signal (z-score),[7],-0.301
same,glycan array binding signal (z-score),[8],0.869
same,glycan array binding signal (z-score),[9],-0.002
same,glycan array binding signal (z-score),[10],0.062
VLRB.aGPA.23-GCN4-biotin (Petromyzon marinus) (protein) ACPSQCSCSGTEVNCAGKSLASVPAGIPTTTRVLYLNSNQITKLEPGVFDRLANLRELHLWGNQLVSLPPGVFDNLANLEKLWLNSNQLTSLPAGLFDRLVNLEHLGLCCMKLTELPSGAFDKLTRLKQLGLDQNQLKSIPDGAFARLPSLTHVWLHTNPWDCQCTDILYLSGWVAQHSSIVGEGWPWRHSPDSAKCSGTNTPVRAVTEASTSPSKCP,glycan array binding signal (z-score),Gal6S(b1-4)GlcNAc,-0.083
same,glycan array binding signal (z-score),[11],-0.076
same,glycan array binding signal (z-score),GalNAc(b1-3)Gal,-0.076
same,glycan array binding signal (z-score),GalNAc(b1-4)GlcNAc6S,-0.082
same,glycan array binding signal (z-score),[12],-0.064
same,glycan array binding signal (z-score),Glc(a1-6)Glc(a1-6)Glc,-0.077
same,glycan array binding signal (z-score),[13],-0.076
same,glycan array binding signal (z-score),[14],-0.069
same,glycan array binding signal (z-score),[15],-0.087
same,glycan array binding signal (z-score),[16],-0.079
same,glycan array binding signal (z-score),[17],-0.085
same,glycan array binding signal (z-score),[18],-0.084
same,glycan array binding signal (z-score),GlcNAc(b1-4)GlcNAc,-0.088
same,glycan array binding signal (z-score),[19],-0.086
same,glycan array binding signal (z-score),[20],-0.084
same,glycan array binding signal (z-score),[21],-0.08
same,glycan array binding signal (z-score),[22],-0.059
same,glycan array binding signal (z-score),[23],-0.081
same,glycan array binding signal (z-score),[24],0.041
same,glycan array binding signal (z-score),[25],-0.068
same,glycan array binding signal (z-score),[26],-0.005
same,glycan array binding signal (z-score),[27],-0.087
same,glycan array binding signal (z-score),[28],-0.079
same,glycan array binding signal (z-score),Neu5Ac(a2-6)Gal,-0.082
same,glycan array binding signal (z-score),[29],-0.074
same,glycan array binding signal (z-score),[30],-0.072
same,glycan array binding signal (z-score),[31],-0.077
same,glycan array binding signal (z-score),[32],-0.074
